High-throughput results deposited in PubChem BioAssay by National Center for Advancing Translational Sciences (NCATS).
CtBP-E1A blk – inhibitors of CtBP/E1A interaction; AlphaScreen GST-E1A/His-CtBP binding, 1536-well; hits give low values; activity change, % (no concentration beside the values); 0.49% of 340,000 active; AID 651724; in the data active = activity change below about -65%; inconclusive = mostly about -30% to -63%; note: % is set by controls: 0 for no effect and ±100 for the full control effect
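AlphaScreen with 125 nM GST-E1A and 125 nM His-CtBP (5X stocks) in Tris pH 8.0, 300 mM NaCl, BSA, Tween 20, TCEP. Compounds preincubated 2 h at 37 deg C, then glutathione donor/nickel acceptor beads added for 1 h at 37 deg C in dark.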
Six1-Eya2 inh – Six1/Eya2 interaction inhibition | Q15475+O00167 | AlphaScreen GST-Six1/His-Eya2 binding, biochemical; hits give low values | activity change, % (test concentration not listed) | 0.56% of 360,000 active | AID 651725; in the data active = activity change below about -65%; inconclusive = mostly about -30% to -63%; note: % is set by controls: 0 for no effect and ±100 for the full control effect
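AlphaScreen with GST-Six1 and His-Eya2 (5X mix: 250 nM and 500 nM), glutathione donor and nickel acceptor beads; buffer 50 mM Tris pH 8.0, 300 mM NaCl, 1 mM TCEP; 1 h at 37 C in the dark.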
HP1b chromo inh – inhibitors of HP1-beta chromodomain binding to methylated histone tails | P83916 | AlphaScreen HP1-beta / biotin-H3K9me3 peptide binding | 0.56% of 390,000 active | Potency, µM (titrated, usually from 114 µM), for the others: at the highest dose activity change, negative = inhibition, most hits filed as inhibitors; note: potency is the fitted concentration of half-maximal effect; nearly all actives have a fitted effect of over 70% in size
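HP1-beta protein (50 nM final) preincubated 30 min at room temperature with biotinylated H3(1-18)K9me3 peptide (50 nM) in PBS pH 7.4, 0.01% Tween-20, then compound added for 30 min. AlphaScreen streptavidin donor/nickel chelate acceptor beads (10 ug/mL final), 30 min dark, luminescence read.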
BAZ2B inh – inhibitors of human BAZ2B bromodomain. Q9UIF8. AlphaScreen BAZ2B-H3K14Ac peptide displacement. Potency, µM (series often up to 114 µM), without a hit: at the highest dose activity change, negative = inhibition, usual class: inhibitors. 4.4% of 360,000 active. AID 504333; note: potency is the fitted concentration of half-maximal effect; % is set by controls: 0 for no effect and ±100 for the full control effect; nearly all actives have a fitted effect of over 60% in size
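Complex of BAZ2B and biotin-H3K14Ac (50 nM apiece) forms over 30 min at RT, then faces library compounds up to 110 uM for another 30 min; AlphaScreen beads added, 20 min dark incubation, luminescence read.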
TDP1 inh – TDP1 (human) enzyme inhibition | Q9NUW8 | recombinant TDP1, AlphaScreen DNA substrate cleavage | Potency, µM (top dose mostly 130 µM), for the others: top-dose activity change, negative = inhibition, most hits filed as inhibitors | 0.28% of 350,000 active; note: potency is the fitted concentration of half-maximal effect; % is set by controls: 0 for no effect and ±100 for the full control effect; nearly all actives have a fitted effect of over 40% in size
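Enzyme-compound mixtures sat 15 min at room temperature, followed by a 5 min reaction with 15 nM final substrate and 10 min with AlphaScreen beads. Recombinant human Tdp1 was used at 1 nM final.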
JMJD2A Tudor – JMJD2A Tudor domain (human) inhibition; AlphaScreen JMJD2A-Tudor / H3K4me3 peptide binding; Potency, µM (top dose mostly 114 µM), inactives show at the highest dose activity change, negative = inhibition, usual class: inhibitors; 4.4% of 390,000 active; note: potency is the fitted concentration of half-maximal effect; % is set by controls: 0 for no effect and ±100 for the full control effect; nearly all actives have a fitted effect of over 50% in size
Target sequence (O75164 whole entry, looked up, the tested form may be a part): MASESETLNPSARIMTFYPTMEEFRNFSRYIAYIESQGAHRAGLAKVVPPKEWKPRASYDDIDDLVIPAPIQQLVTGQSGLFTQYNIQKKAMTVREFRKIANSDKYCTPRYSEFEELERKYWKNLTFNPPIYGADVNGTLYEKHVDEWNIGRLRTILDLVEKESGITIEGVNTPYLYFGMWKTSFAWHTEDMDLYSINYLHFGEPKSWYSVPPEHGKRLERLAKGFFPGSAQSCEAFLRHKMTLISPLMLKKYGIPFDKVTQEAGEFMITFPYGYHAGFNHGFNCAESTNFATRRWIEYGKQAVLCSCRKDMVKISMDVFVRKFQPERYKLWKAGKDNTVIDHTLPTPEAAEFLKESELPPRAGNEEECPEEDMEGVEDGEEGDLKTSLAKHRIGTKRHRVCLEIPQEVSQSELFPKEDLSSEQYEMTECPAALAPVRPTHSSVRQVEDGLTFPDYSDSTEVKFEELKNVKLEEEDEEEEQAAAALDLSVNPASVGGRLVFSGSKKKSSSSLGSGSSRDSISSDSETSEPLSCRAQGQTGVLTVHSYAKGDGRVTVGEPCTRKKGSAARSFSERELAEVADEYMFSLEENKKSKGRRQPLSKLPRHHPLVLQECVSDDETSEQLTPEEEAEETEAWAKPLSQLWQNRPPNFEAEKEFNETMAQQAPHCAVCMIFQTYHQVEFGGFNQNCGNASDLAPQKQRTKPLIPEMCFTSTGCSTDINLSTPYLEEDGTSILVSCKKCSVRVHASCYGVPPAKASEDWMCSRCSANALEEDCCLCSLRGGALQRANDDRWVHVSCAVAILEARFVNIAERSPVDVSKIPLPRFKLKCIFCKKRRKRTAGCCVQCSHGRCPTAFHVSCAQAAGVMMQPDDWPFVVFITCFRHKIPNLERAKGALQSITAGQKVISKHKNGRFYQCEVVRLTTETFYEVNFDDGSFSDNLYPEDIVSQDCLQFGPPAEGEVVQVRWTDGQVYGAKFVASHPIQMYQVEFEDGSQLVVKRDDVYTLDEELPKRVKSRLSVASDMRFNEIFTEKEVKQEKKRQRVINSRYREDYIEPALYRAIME
* marks the source's active call; other numbers are inactive results; ? = inconclusive; . = not tested or not shown; [ ] = dose if it differs, or a comment. An excerpt weighted towards active compounds, which were near 5.3% of everything screened. Unless noted, calls come from the whole dose curve; as a rule, active = well fitted inhibition curve with a large enough effect; inconclusive = small, poorly fitted or top-dose-only effect; inactive = no such curve, though single readings can be large or run the other way.

SMILES	CtBP-E1A blk	Six1-Eya2 inh	HP1b chromo inh	BAZ2B inh	TDP1 inh	JMJD2A Tudor
Fc1ccc(N=c2ssnc2Cl)c(F)c1	10.0	-20.0	5.62µM*	50.1µM*	-5.9%	22.4µM*
O=C(CCC1N=C2c3ccccc3N=C(SCc3ccccc3F)N2C1=O)NC1CCCCC1 (stereo not drawn)	.	.	20.5%	-9.1%	-2.5%	-0.3%
CCC(=O)Nc1ccc(Br)cn1	-1.6	6.2	17.0%	-3.7%	-5.1%	-2.8%
CCn1c(C)[n+](CCOCC[n+]2c(C)n(CC)c3cc(Cl)c(Cl)cc32)c2cc(Cl)c(Cl)cc21	0.8	1.6	-3.1%	0.2%	5.6%	22.4µM*
Cc1ccc(-c2cc(C(=O)O)c3cc(Br)ccc3n2)o1	-8.5	?	-24.8%	56.2µM*	.	25.1µM*
CCC(=O)NC(c1cccc([N+](=O)[O-])c1)c1c(OC(C)=O)ccc2ccccc12 (stereo not drawn)	-2.6	-10.1	22.1%	3.5%	-5.2%	-12.3%
N#CC1=C(SCc2ccccc2)NC2=C(C(=O)CCC2)C1c1ccc2c(c1)OCO2 (stereo not drawn)	-11.1	-13.2	-1.9%	-38.0%	8.8%	44.7µM*
COC(=O)Cn1c(-c2ccc(OC)cc2)c(-c2ccc(OC)cc2)nnc1=O	.	2.3	-2.5%	56.2µM*	.	-16.9%
O=C(NC(=S)N(Cc1ccccc1)Cc1ccccc1)C1CCCCC1	4.7	3.2	75.3%	29.2%	1.0%	-16.2%
COc1ccc(N=c2ssnc2Cl)cc1	-2.5	4.9	?	44.7µM*	7.5%	-16.8%[11.4 µM]
CCc1cccc(NC(=O)CCc2nc3cccnc3n2-c2ccccc2)c1	.	.	19.9%	-16.4%	1.3%	-16.2%
COc1ccc(OC)c(C(O)c2coc3ccc(O)c(CN4CCOCC4)c23)c1 (stereo not drawn)	2.1	-2.5	4.7%	-22.8%	0.0%	89.1µM*
CCCOc1ccc(C2C(=O)N(C3CCC(C)CC3)CC(=O)N2CCc2ccccc2)cc1OC (stereo not drawn)	.	.	27.8%	1.9%	0.0%	-15.3%
O=C(NCCOC(=O)C1COc2ccccc2O1)c1cccnc1 (stereo not drawn)	8.4	12.7	23.1%	?	-2.8%	39.8µM*
CCC(=O)Nc1ccccc1-c1nc2ccccc2n(CC(=O)c2ccc(C)c(C)c2)c1=O	.	.	8.1%	0.8%	5.7%	-17.2%
COc1ccc(N2CCN(CC(O)COc3ccc([N+](=O)[O-])cc3)CC2)cc1 (stereo not drawn)	-3.4	7.1	7.1%	-35.9%	0.6%	?
CC(=O)C1=C(O)C(=O)N(c2ccc(O)cc2)C1c1ccccc1 (stereo not drawn)	1.0	-0.6	30.1%	?	.	9.1%
Cn1cc(S(=O)(=O)N2CCCCC2)cc1C(=O)N1CCN(c2ccc(F)cc2)CC1	.	.	15.2%[57 µM]	-8.7%	4.1%	-28.8%
CCOc1ccc(NC(=O)N(CCN2CCOCC2)Cc2ccc3c(c2)CCCN3CC)cc1	-21.4	-28.5	?	44.7µM*	11.4%	56.2µM*
COc1ccccc1CNC(=O)CCc1c(C)nc2c(c(C)nn2-c2ccc(C)c(C)c2)c1C	.	.	28.0%	-1.3%	-2.5%	-14.1%
Cc1ccc(SC[C@H](C)CN2CC[C@H](NC(=O)OCc3ccccc3)CCC2=O)cc1	.	5.1	37.8%	-32.8%	.	-13.4%
COc1cccc(CN2CCN(S(=O)(=O)c3ccccc3)CC2)c1OC	-0.9	-7.7	?	.	.	28.2µM*
COc1cc2c(cc1OC)n(CC(=O)c1ccc(C)cc1C)c(=O)n1nc(CCn3nc(C)cc3C)nc21	.	.	-2.8%	-1.3%	4.4%	-28.3%
O=C(NCCCn1ccnc1)Nc1cccc(Cl)c1	-23.2	?	31.8%	25.1µM*	2.6%	44.7µM*
COc1ccc(C(=O)NCC(c2cccnc2)N2CCc3ccccc32)cc1OC (stereo not drawn)	.	.	30.1%	-2.0%	-3.9%	11.2%
SMILES	CtBP-E1A blk	Six1-Eya2 inh	HP1b chromo inh	BAZ2B inh	TDP1 inh	JMJD2A Tudor
Cc1cccc(N2CCN(C(=O)CN3CCSc4ccccc43)CC2C)c1 (stereo not drawn)	.	.	-15.4%[57 µM]	?	10.1%	50.1µM*
O=C1c2ccccc2C(=O)c2c(O)ccc(O)c21	.	.	.	.	14.3%	.
Cc1ccc(C(=O)CSC2=C(C#N)C(c3ccco3)CC(=O)N2)c(C)c1 (stereo not drawn)	-9.4	-18.6	-39.7%	.	.	50.1µM*
Cc1ccc(NS(=O)(=O)c2cc3c(cc2-c2ccco2)NC(=O)CO3)cc1C	.	.	.	.	0.1%	?
O=C(Cc1cccs1)Nc1ccc(S(=O)(=O)N2CCCC2)cc1	8.7	-12.8	-11.8%	50.1µM*	-3.6%	?
Cc1ccc(S(=O)(=O)Nc2ccc(O)c3ccccc23)c(C)c1	1.5	?	50.1µM*	44.7µM*	.	44.7µM*
COC(=O)c1cc2sccc2n1CC(=O)Nc1ccc(C)cc1C	.	.	5.7%	-0.6%	1.0%	-17.1%
CCn1c(SCC(=O)N2CCN(c3ccc(Cl)cc3)CC2)nc2ccccc2c1=O	4.4	7.6	-18.9%	50.1µM*	5.5%	-31.5%
O=C(CSc1nnc(CNC(=O)c2cccs2)o1)Nc1ccccc1C(F)(F)F	2.0	2.6	47.4%	-6.3%	0.6%	-7.5%
COCCNc1oc(Cc2cccc3ccccc23)nc1C#N	.	2.5	-12.6%	?	.	-26.5%
O=c1[nH]c(-c2ccccn2)nc2ccccc12	-89.3*	-91.1*	39.9%	44.7µM*	5.9%	56.2µM*
CCN(CC)c1ccc(SS(=O)(=O)O)cc1	-4.8	?	-22.4%	?	7.6%	56.2µM*
c1nc(NCC2CCCO2)c2ccc(-c3ccc4c(c3)OCO4)cc2n1 (stereo not drawn)	.	.	.	.	-0.9%	79.4µM*
Cc1nc(C(C)NC(=O)c2ccc(OC3CCN(Cc4ccccn4)CC3)cc2)c(C)s1 (stereo not drawn)	-0.5	-6.3	58.6%	79.4µM*	6.4%	-33.6%
OC(CNC1Cc2ccccc2C1)COc1ccc(Cl)cc1 (stereo not drawn)	4.7	-0.7	29.7%	-3.8%	3.9%	-4.3%
